Assay [1] in a line: qHTS assay to identify small molecule antagonists of the estrogen related receptor (ERR) signaling pathway from Tox21 library - cell viability counter screen (AID 1224834). Also: nearly all actives have a fitted effect of over 30% in size. Also: potency is read from the fitted curve at half-maximal effect. To be noted: ERR reporter cells viability, CellTiter-Fluor, 17.5 h; series mostly up to 92.4 µM. The essentials:
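Multiplexed viability counter screen in ERR cells: 17.5 h compound exposure at 37 C, CellTiter-Fluor added, 30 min at 37 C/5% CO2, fluorescence read.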
(In general: qHTS replaces the single test concentration by a dilution series.)

For assay [2], the target named is Luciferin 4-monooxygenase (Photinus pyralis) (UniProt P08659). The experiment in a line: qHTS assay to identify small molecule inhibitors of firefly luciferase (AID 1224835). Also: nearly all actives have a fitted effect of over 25% in size. Also: potency is read from the fitted curve at half-maximal effect. The following applies: purified P. pyralis luciferase, luminescence inhibition; series mostly up to 52.9 µM. An outline of the steps: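 Inhibition of purified Photinus luciferase is measured by luminescence. Substrate levels (D-luciferin, ATP) sit at their KM values. Each compound is tested in a concentration series.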
Chain of Luciferin 4-monooxygenase (Photinus pyralis) (P08659 whole entry, looked up): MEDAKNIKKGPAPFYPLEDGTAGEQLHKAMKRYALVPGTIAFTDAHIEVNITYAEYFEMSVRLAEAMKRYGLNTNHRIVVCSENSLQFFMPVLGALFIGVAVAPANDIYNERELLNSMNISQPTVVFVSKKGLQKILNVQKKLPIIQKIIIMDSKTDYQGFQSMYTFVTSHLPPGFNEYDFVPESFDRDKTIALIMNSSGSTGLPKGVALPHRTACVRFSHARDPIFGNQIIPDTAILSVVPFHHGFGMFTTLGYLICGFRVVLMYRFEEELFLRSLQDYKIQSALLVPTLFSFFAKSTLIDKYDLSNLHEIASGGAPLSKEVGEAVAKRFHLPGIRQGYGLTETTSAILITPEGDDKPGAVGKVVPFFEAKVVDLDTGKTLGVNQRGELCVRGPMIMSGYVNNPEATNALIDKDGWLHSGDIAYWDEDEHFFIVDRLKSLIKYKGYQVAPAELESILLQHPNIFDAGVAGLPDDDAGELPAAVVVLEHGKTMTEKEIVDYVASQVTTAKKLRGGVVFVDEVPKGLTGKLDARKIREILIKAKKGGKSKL

Assay [3] is described as follows: qHTS assay to identify small molecule agonists of the constitutive androstane receptor (CAR) signaling pathway - cell viability counter screen (AID 1224836). Also: nearly all actives have a fitted effect of over 45% in size. Also: potency is read from the fitted curve at half-maximal effect. To be noted: HepG2-CYP2B6-hCAR viability, CellTiter-Fluor, 23 h, PK11195 added to every well; series mostly up to 92.4 µM. The essentials:
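Viability read-out: CellTiter-Fluor fluorescence after 23 h compound exposure at 37 C/5% CO2 in double-stable HepG2-CYP2B6-hCAR cells, with PK11195 present at 0.75 uM final; compounds tested in 15-point titration.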

Assay [4] in a line: qHTS assay to identify small molecule antagonists of the constitutive androstane receptor (CAR) signaling pathway - cell viability counter screen (AID 1224837). Also: nearly all actives have a fitted effect of over 45% in size. To be noted: HepG2-CYP2B6-hCAR viability, CellTiter-Fluor, 23 h, co-treated with 50 nM CITCO; series mostly up to 92.4 µM. The essentials:
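Read-out: CellTiter-Fluor fluorescence after 23 hr at 37 C/5% CO2. Cells: HepG2 double-stable for hCAR and CYP2B6-2.2kb. Compounds tested at 15 concentrations in the presence of CITCO, final concentration 50 nM.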

Assay [5] can be described thus: qHTS assay to identify small molecule antagonists of the estrogen related receptor signaling pathway with the pleiotropic PPARgamma coactivator (PGC) from Tox21 10K library - cell viability counter screen (AID 1224840; active = well fitted cell-killing curve with a large enough effect in the repeat runs, not every such curve was filed as active; also: nearly all actives have a fitted effect of over 40% in size; also: potency is read from the fitted curve at half-maximal effect). To be noted: PGC/ERR reporter cells viability, CellTiter-Fluor, 17.5 h; series mostly up to 92.4 µM. The essentials: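 Fluorescence read-out of CellTiter-Fluor viability reagent, added after cells had been exposed to compound in DMSO for 17.5 h at 37 C; 30 min development at 37 C/5% CO2. Cells: PGC/ERR line, 2,000/well.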

Assay [6] addresses Thyrotropin receptor (Homo sapiens) (UniProt P16473). The experiment in a line: qHTS assay to identify small molecule agonists of the thyroid stimulating hormone receptor (TSHR) signaling pathway (AID 1224843; calls by dose curve; also: nearly all actives have a fitted effect of over 45% in size). To be noted: TSHR-HEK293 cells, cAMP HTRF, agonist mode, 30 min; series mostly up to 92.4 µM. An outline of the steps: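 A cell-based cAMP HTRF format was run in TSHR-transfected HEK293 cells, 800 per well. Treatment: 30 min, room temperature. Detection: 1 h with labelled cAMP and anti-cAMP cryptate. Concentration-response over 15 points, three replicates.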

Assay [7] addresses Nuclear receptor subfamily 1 group I member 3 (Homo sapiens) (UniProt Q14994). The experiment in a line: qHTS assay to identify small molecule antagonists of the constitutive androstane receptor (CAR) signaling pathway (AID 1224838).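 Also: HepG2 cells stably expressing hCAR with CYP2B6 luciferase reporter stimulated by CITCO; nearly all actives have a fitted effect of over 40% in size.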 Also: potency is read from the fitted curve at half-maximal effect. The following applies: HepG2-CYP2B6-hCAR luciferase, CITCO-stimulated, 24 h; series mostly up to 92.4 µM. An outline of the steps:
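Read-out: ONE-Glo luciferase luminescence after 30 min at room temperature. HepG2-CYP2B6-hCAR double-stable cells, compounds in 15-point titration plus 50 nM CITCO final, 24 h at 37 C/5% CO2.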

The target is the same in assay [8]. The experiment in a line: qHTS assay to identify small molecule agonists of the constitutive androstane receptor (CAR) signaling pathway (AID 1224839). Also: nearly all actives have a fitted effect of over 15% in size. Also: potency is read from the fitted curve at half-maximal effect. To be noted: HepG2 hCAR CYP2B6-luciferase, agonist mode, 24 h; series mostly up to 92.4 µM. The essentials: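 Luminescence read-out (ONE-Glo, 30 min, room temperature) from double-stable HepG2-CYP2B6-hCAR cells exposed 24 h to 15-point compound series in presence of 0.75 uM PK11195 final.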

The nature of assay [9]: qHTS assay to identify small molecule antagonists of the estrogen related receptor signaling pathway with the pleiotropic PPARgamma coactivator (PGC) from Tox21 10K library (AID 1224841; call rule not given here; also: actives are mostly falling curves and most rising ones were filed inactive; nearly all actives have a fitted effect of over 50% in size; also: potency is read from the fitted curve at half-maximal effect). The following applies: PGC/ERR reporter cell line, ONE-Glo luciferase, 18 h; series mostly up to 92.4 µM. An outline of the steps:
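Luminescence read-out (One-Glo luciferase reagent, 30 min at room temperature) from PGC/ERR cells exposed to DMSO-dissolved test compounds for 18 h at 37 C; cells, 2,000 per well, had been preincubated 6 h before compound transfer.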

A short description of assay [10]: qHTS assay to identify small molecule agonists of the estrogen related receptor signaling pathway with the pleiotropic PPARgamma coactivator (PGC) from Tox21 10K library (AID 1224842). Also: nearly all actives have a fitted effect of over 15% in size. To be noted: PGC/ERR reporter cell line, luciferase ONE-Glo, 18 h; series mostly up to 92.4 µM. The essentials:
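Luminescence from One-Glo (30 min, room temperature) measured after PGC/ERR cells had 18 h at 37 C with pinned compound (23 nL in DMSO). Cells had been seeded at 2,000 per well and pre-incubated 6 h.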

Inconclusive results are not listed. A number with no mark means an inactive call. The source made the active and inactive calls. Unless noted, calls follow the shape of the dose curve; as a rule, active = well fitted curve in the direction sought with a large enough effect in the repeat runs; inconclusive = weak or mixed curves; inactive = no such curve, though single readings can be large; an effect the other way counts as inactive or inconclusive.

Chain of Nuclear receptor subfamily 1 group I member 3 (Homo sapiens) (Q14994 whole entry, looked up): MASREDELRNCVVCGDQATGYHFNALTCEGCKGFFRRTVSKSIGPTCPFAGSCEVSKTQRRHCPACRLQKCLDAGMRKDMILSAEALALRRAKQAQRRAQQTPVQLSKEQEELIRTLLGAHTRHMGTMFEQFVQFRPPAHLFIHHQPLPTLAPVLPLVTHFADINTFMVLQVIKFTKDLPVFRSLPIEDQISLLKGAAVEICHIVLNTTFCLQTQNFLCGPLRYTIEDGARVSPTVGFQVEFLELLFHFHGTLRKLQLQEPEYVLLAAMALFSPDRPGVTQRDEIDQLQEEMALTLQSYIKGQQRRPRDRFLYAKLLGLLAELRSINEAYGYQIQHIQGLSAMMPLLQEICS
Chain of Thyrotropin receptor (Homo sapiens) (P16473 whole entry, looked up): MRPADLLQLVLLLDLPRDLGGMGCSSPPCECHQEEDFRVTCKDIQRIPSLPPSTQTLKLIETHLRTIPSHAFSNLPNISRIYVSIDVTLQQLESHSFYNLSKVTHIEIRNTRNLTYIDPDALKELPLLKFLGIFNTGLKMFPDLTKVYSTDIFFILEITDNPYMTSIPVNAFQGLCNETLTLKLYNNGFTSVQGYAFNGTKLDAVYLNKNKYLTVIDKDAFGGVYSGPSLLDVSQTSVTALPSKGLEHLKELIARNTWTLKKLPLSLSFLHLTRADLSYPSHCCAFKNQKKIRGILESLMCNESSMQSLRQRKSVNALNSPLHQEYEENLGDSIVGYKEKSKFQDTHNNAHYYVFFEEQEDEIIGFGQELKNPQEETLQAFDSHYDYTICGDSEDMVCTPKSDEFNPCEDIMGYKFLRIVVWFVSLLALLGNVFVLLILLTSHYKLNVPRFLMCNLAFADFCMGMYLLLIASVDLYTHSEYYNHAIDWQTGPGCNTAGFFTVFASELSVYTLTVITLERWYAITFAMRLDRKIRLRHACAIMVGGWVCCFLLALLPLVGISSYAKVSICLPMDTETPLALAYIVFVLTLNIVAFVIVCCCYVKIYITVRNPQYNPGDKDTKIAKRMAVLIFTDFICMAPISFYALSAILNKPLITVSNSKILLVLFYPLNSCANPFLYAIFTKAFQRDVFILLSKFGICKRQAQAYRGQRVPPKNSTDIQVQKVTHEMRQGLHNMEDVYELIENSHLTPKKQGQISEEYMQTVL

Turning to `O=C1c2ccccc2C(=O)C1c1nc2ccccc2c(Br)c1O`, the Potency entry in assay [1], in [3], in assay [4], in assay [5] and in [6] was “inactive” each time. In addition, the Potency in [2] is 17.8 µM (active).

On to `COC(=O)CS`, for which the Potency result in [1], in [2], in [3], in assay [4], in [5] and in assay [6] was “inactive” in each case.

Turning to `CO[C@]1(NC(=O)CSC(F)F)C(=O)N2C(C(=O)O)=C(CSc3nnnn3CCO)CO[C@H]21`, the Potency result in assay [1], in assay [2], in [3], in [4], in assay [5] and in assay [6] was “inactive” each time.

Regarding `O=C1NC(=O)c2cc([N+](=O)[O-])ccc21`, the Potency result in assay [1], in [2], in assay [3], in [4], in assay [5] and in assay [6] was “inactive” each time.

`C=C/C(C)=C/C/C=C(\C)CCC=C(C)C`: the Potency result in assay [1], in assay [2], in [3], in assay [7], in [8] and in assay [5] was “inactive” throughout. In addition, the Potency result in [9], in [10] and in assay [6] was “inactive” throughout.

As for `Cc1[nH]cnc1CN1CCc2c(c3ccccc3n2C)C1=O`, the Potency entry in assay [1], in [2], in assay [3], in assay [7], in [8] and in [5] was “inactive” each time. Further, the Potency entry in assay [10] and in [6] was “inactive” throughout.

Take `Oc1cc2c(cc1O)[C@H]1c3ccc(O)c(O)c3OC[C@@]1(O)C2`: the Potency in [1] is 39 µM (active); in assay [2], 32.1 µM (active); in assay [3], 49.2 µM (active); in assay [7], 49.2 µM (active); in assay [5] it was 27.6 µM (active); in [9] it was 34.8 µM (active). Further, the Potency result in assay [8] and in assay [10] was “inactive” throughout.

`C[C@]1(Cn2ccnn2)[C@H](C(=O)O)N2C(=O)C[C@H]2S1(=O)=O`: the Potency entry in assay [1], in [2], in [3], in assay [4], in assay [5] and in assay [6] was “inactive” throughout.

Turning to `COc1ccccc1Oc1c(NS(=O)(=O)c2ccc(C(C)(C)C)cc2)nc(-c2ncccn2)nc1OCCO`, the Potency entry in assay [1], in assay [2], in assay [3], in assay [7], in assay [8] and in assay [5] was “inactive” throughout. Besides, the Potency result in [9], in assay [10] and in [6] was “inactive” throughout.

For `O=C(CCCN1CC=C(n2c(=O)[nH]c3ccccc32)CC1)c1ccc(F)cc1`, the Potency in [1] is 33.5 µM (active). For the same compound, the Potency result in assay [2], in [3], in assay [7], in assay [8], in assay [5] and in [6] was “inactive” in each case.

`O=C(O)CCC(=O)C(=O)O`: the Potency result in assay [1], in assay [2], in [3], in [4], in assay [5] and in [6] was “inactive” throughout.

With `O=C(/C=C/c1ccc(O)c(O)c1)O[C@@H]1C[C@@](OC(=O)/C=C/c2ccc(O)c(O)c2)(C(=O)O)C[C@@H](O)[C@@H]1O`, the Potency entry in assay [1], in assay [2], in [3], in [4], in assay [5] and in [6] was “inactive” throughout.

As for `CC(C)(C)CC(=O)OCC(=O)[C@@]1(O)CC[C@H]2[C@@H]3CCC4=CC(=O)C=C[C@]4(C)[C@H]3[C@@H](O)C[C@@]21C`, the Potency in [1] is 26.6 µM (active); in [9], 23.7 µM (active). Moreover, the Potency entry in [2], in assay [3], in assay [7], in assay [8], in [5] and in [10] was “inactive” each time. Besides, in assay [6], the Potency result was “inactive”.

Turning to `Cc1cccc(N(C)C(=S)Oc2ccc3c(c2)CCC3)c1`, the Potency entry in assay [1], in assay [2], in [3], in [7], in assay [5] and in assay [9] was “inactive” each time. In [10], the Potency result was “inactive”. For the same compound, the Potency in assay [8] is 23.7 µM (active).

On to `CC(O)c1ccccc1` (stereo unspecified), for which the Potency result in [1], in assay [2], in assay [3], in assay [7], in assay [8] and in assay [5] was “inactive” in each case. Moreover, the Potency entry in assay [9], in assay [10] and in [6] was “inactive” each time.

Regarding `CCC(OCCCOC)OC(C)=O` (stereo unspecified), the Potency result in assay [1], in assay [2], in assay [3], in assay [4], in assay [5] and in assay [6] was “inactive” throughout.

As to `O=C(O)CCc1nc(-c2ccccc2)c(-c2ccccc2)o1`, the Potency entry in assay [1], in assay [2], in assay [3], in [7], in assay [8] and in assay [5] was “inactive” throughout. For the same compound, the Potency entry in [9], in assay [10] and in assay [6] was “inactive” in each case.

`CCC1CO1` (stereo unspecified): the Potency result in assay [1], in assay [2], in [3], in assay [4], in assay [5] and in assay [6] was “inactive” in each case.

Consider `C=COCC(C)C`, for which the Potency entry in [1], in assay [2], in assay [3], in assay [7], in assay [8] and in assay [5] was “inactive” throughout. For the same compound, the Potency result in assay [9], in assay [10] and in [6] was “inactive” each time.

For the compound `C[C@@H](O)[C@H]1C(=O)N2C(C(=O)O)=C([C@H]3CCCO3)S[C@H]12`, the Potency result in assay [1], in assay [2], in assay [3], in assay [4], in assay [5] and in assay [6] was “inactive” each time.

With `C=C1CCC2CC1C2(C)C` (stereo unspecified), the Potency entry in [1], in assay [2], in assay [3], in assay [4], in [5] and in [6] was “inactive” throughout.

Regarding `C=CCc1ccccc1OCC(O)CNC(C)C` (stereo unspecified), the Potency result in assay [1], in assay [2], in assay [3], in [7], in assay [8] and in [5] was “inactive” throughout. For the same compound, the Potency entry in assay [6] is “inactive”.

As to `CCCCCCCCCCC(=O)O`, the Potency result in [1], in assay [3], in assay [4], in assay [5] and in assay [6] was “inactive” each time. Also, the Potency in assay [2] is 57.1 µM (active).

Turning to `CCc1ccccc1`, the Potency result in assay [1], in assay [2], in assay [3], in assay [7], in [8] and in [5] was “inactive” throughout. In addition, in assay [6], the Potency entry was “inactive”.

Source of the values: PubChem BioAssay (Tox21).
